Measured values as given in PubChem BioAssay (NCI).
“And” between values parts separate entries of the source, which are not always exact repeats. Equal values may be shown once. The panel holds about 83,000 compounds, 20% with a hit somewhere; the sample as a whole holds those more often.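 Compound tested at a single concentration for 48 hours in 96-well plates; a percent growth value below 10 was scored as active.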 The source made the active and inactive calls.

Each compound was assayed on HL-60(TB) leukemia (assay: NCI-60 one-dose screen, 48 h (100 = growth as untreated, 0 = no growth, -100 = all killed)). Settings: 10 µM unless noted.
For Clc1ccc(-c2csc(N/N=C/c3nc4ccccc4n3C3CC3)n2)cc1, the growth was 107% (inactive). CCCCCCCCCC[C@@H](C)[C@@H]1CC(=O)N[C@H]([C@@H](C)O)C(=O)N[C@@H](C)C(=O)N[C@H](C)C(=O)N[C@@H](CCC(N)=O)C(=O)N[C@H](Cc2ccc(O)cc2)C(=O)N[C@@H](C(C)CC)C(=O)O1 (some centres undefined) was tested, and the growth was 65% (inactive). COc1ccc(Cn2cc3c(c2-c2ccccc2)CCCc2cnoc2-3)cc1 was tested, and the growth was 6.55% (active). For O=C(CCCCCCN1CC(=O)N2[C@@H](c3cc(F)cc(F)c3)c3[nH]c4ccccc4c3C[C@H]2C1=O)NO, the growth was 16.2% (inactive). For CCOC(=O)c1c(Nc2ccccc2)nn2c(-c3cccs3)ccnc12, the growth was 74.9% (inactive). With CC(=O)Oc1ccc(CCN2C(=O)CSC2=S)cc1 the growth was 57% (inactive). For COc1ccc([C@H]2c3[nH]c4ccccc4c3C[C@H]3C(=O)N(C4CCN(Cc5c(Cl)cccc5Cl)CC4)CC(=O)N23)c(OC)c1, the growth was 97% (inactive). Cc1ccc(S(=O)(=O)N/N=C/c2cn(-c3ccc(F)cc3)nc2-c2ccc(S(C)(=O)=O)cc2)cc1 was tested, and the growth was 97.5% (inactive). N#C/C(=C\c1cccc2c1OCO2)C(=O)Nc1sc2c(c1C#N)CCCC2 was tested, and the growth was 105% (inactive). CCOC(=O)c1sc(NCC(=O)Nc2cccc([N+](=O)[O-])c2)c(C(=O)OCC)c1C was tested, and the growth was 0.979% (active). With Cc1ccc2c(n1)C(=O)C(Cl)=C(Nc1ccccc1C(=O)OC(C)(C)C)C2=O the growth was -32.7% (active). CN(C)CCNC(=O)c1ccc(-c2nc3ccc4[nH]ncc4c3c3c2CCC3)cc1 was tested, and the growth was -18.8% (active). With COc1ccc(NC2=C(Br)C(=O)C(C)=C(C)C2=O)cc1OC the growth was -34.6% (active). In the case of CCN1C(=S)N(CC)C2C1N=C(SC)N2/N=C/C=C/c1ccccc1[N+](=O)[O-] (centres undefined), the growth is reported as 84.3% (inactive). COc1ccc(C(C)=C(c2ccc(OCCN3CCCCCC3)cc2)c2ccc(OCCN3CCCCCC3)cc2)cc1 was tested, and the growth was -46.9% (active). N#CC1=C2NCCCNc3oc(nc3C#N)Cc3ccccc3CC(=N1)O2 was tested, and the growth was 62.9% (inactive). CCCC(=O)NC(c1cccnc1)c1cc(C(C)=O)c2cccnc2c1O (centres undefined) was tested, and the growth was 24.9% (inactive). With O=C(Cn1cc[n+](CC(=O)c2ccc(-c3ccccc3)cc2)c1)Nc1cccc2cccnc12 the growth was 14.5% (inactive). With O=C(CN1CCN(c2cc(=O)n(-c3ccccc3)c3ccccc23)CC1)Nc1nc(-c2ccc(Cl)cc2)cs1 the growth was 26.2% (inactive). CCN1CCN(Cc2cn(-c3ccc(S(N)(=O)=O)cc3)nn2)CC1 was tested, and the growth was 110% (inactive). For Oc1cccc2ccc(-c3nnc(SCc4ccc(O)c5ncccc45)n3-c3ccccc3)nc12, the growth was 3.4% (active). For NS(=O)(=O)c1ccc(Nc2nc(N/N=C/c3ccccn3)nc(Nc3ccccc3)n2)cc1, the growth was 2.68% (active). For CCOC(=O)c1c(NC(=O)c2cccc(C(F)(F)F)c2)sc2c(CN3CCN(C)CC3)c(O)ccc12, the growth was -31% (active). In the case of C/C=C/CC(C)C(O)[C@H](NC(=O)[C@@H]1CCCN1C(=O)[C@](C)(CC)NC(=O)CCCCCCCCC)C(=O)N[C@@](C)(CC)C(=O)N[C@@H](CCC(N)=O)C(=O)N[C@H](CCC(N)=O)C(=O)NC(C)(C)C(=O)NC(C)(C)C(=O)N[C@@H](CCC(N)=O)C(=O)N[C@H](CC(C)C)C(=O)N[C@H](CO)CC(C)C (some centres undefined), the growth is reported as 52.5% (inactive) and -38.8% (active). With Cc1noc(C)c1CSc1nc2ccccc2n1-c1ccccc1 the growth was 111% (inactive). In the case of CCNCc1c(-c2cccc(OC(F)(F)F)c2)[nH]c2ccc(N3CCCC3)cc2c1=O, the growth is reported as -8.31% (active). In the case of C#Cc1ccc(NC(=O)c2ccc(/C=C/C(=O)c3nccn3C)cc2)c(F)c1, the growth is reported as 7.29% (active). N#Cc1c(-c2cccs2)cc(-c2cnccn2)nc1SCC(=O)c1ccc(F)cc1 was tested, and the growth was 131% (inactive). Oc1ccc(CSc2nnc(-c3ccc(Br)cc3)n2-c2ccccc2)c2cccnc12 was tested, and the growth was 27.5% (inactive). For COc1cc2c(cc1OC)C(Sc1ccc(C)cc1)c1c(nc(N)c(C#N)c1N)O2 (centres undefined), the growth was -19% (active). In the case of CCN1C(=O)N(CC)C2C1NN=C1SC(c3ccccc3)=CC(=O)N12 (centres undefined), the growth is reported as -2.48% (active). In the case of COc1cc2oc(-c3cccc(NC(=O)[C@@H](N)C(C)C)c3)cc(=O)c2c(OC)c1OC, the growth is reported as 105% (inactive). For N#C/C(=N\Nc1ccc(F)cc1)C(=O)Nc1cc(-c2ccccc2)nn1-c1ccccc1, the growth was 3.54% (active). With CN1c2ccccc2Sc2cc(/C=N/Nc3ccnc4cc(Cl)ccc34)ccc21 the growth was 77.1% (inactive). With Cc1nc(-c2ccccc2O)ccc1C(=O)N=Nc1c(O)[nH]c2ccc(Br)cc12 the growth was 114% (inactive). In the case of COc1ccc(C(=O)/C=C/c2ccc(OCc3ccc(C)cc3)c(OC)c2)cc1OC, the growth is reported as 40.7% (inactive). In the case of COc1ccc2oc3c4[nH]c5ccccc5c4c4c(c3c2c1)C(=O)N(O)C4=O, the growth is reported as 102% (inactive). Cc1cccc2c3c(sc12)C(c1ccc(F)cc1)C(C#N)=C(/N=C/c1ccc(Cl)cc1)O3 (centres undefined) was tested, and the growth was 2.41% (active). In the case of N#Cc1cnc2ccc(-c3cnc4[nH]ncc4c3)cc2c1N1CCc2cc(F)c(Cl)cc21, the growth is reported as 1.45% (active).
